Laboratory results from the supplement of paper PMC6555819.

What was measured:
Assay in all cases: PBM binding z-score (relative to random genomic background probes); higher = stronger binding; sequences stand for … in GC…GCGATTGACAGCGTAGAATGAAGG
[1] = system: RARb homodimer (NR concentration 270 nM)
Method in brief: (§1)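 Regression normalization was applied to scanned fluorescence from custom Agilent 4×180K protein-binding microarrays. Before scanning, arrays were incubated 1 h with ligand-free nuclear receptor dimers, and binding was detected with antibodies against each partner (one per run). Binding z-scores use the random background probes as reference.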

[2] = system: RARg:RXRa (NR concentration 270 nM, RXRa partner concentration 90 nM)
Method in brief: as §1

[3] = system: RARg homodimer (NR concentration 270 nM)
Method in brief: as §1

[4] = system: RXRa DBDmut IVT, anti-RXR (DBD mutation: RXRa K156A/R161A, NR concentration 90 nM)
Method in brief: as §1

[5] = system: RXRa homodimer (NR concentration 180 nM)
Method in brief: as §1

[6] = system: THRa:RXRa (NR concentration 90 nM, RXRa partner concentration 90 nM)
Method in brief: as §1

[7] = system: THRa homodimer (NR concentration 90 nM)
Method in brief: as §1

[8] = system: VDR:RXRa (NR concentration 270 nM, RXRa partner concentration 90 nM)
Method in brief: as §1

[9] = system: VDR homodimer (NR concentration 270 nM)
Method in brief: as §1

| Sequence | PBM binding z-score [1] | PBM binding z-score [2] | PBM binding z-score [3] | PBM binding z-score [4] | PBM binding z-score [5] | PBM binding z-score [6] | PBM binding z-score [7] | PBM binding z-score [8] | PBM binding z-score [9] |
| --- | --- | --- | --- | --- | --- | --- | --- | --- | --- |
| CGTCCAAGATCAGCAGGTCAGTGAAAGCGACGTG | 2.09 | 1.01 | 1.51 | 0.253 | 0.844 | 1.11 | 0.018 | 0.173 | 0.137 |
| CGTCCAAGGTCATAGGAGGTCGGTGAAGACAGAT | 4.09 | 6.01 | 6.48 | 3.77 | 6.13 | 4.77 | 2.45 | 5.71 | 3.77 |
| CCAGACAGGTGAGCAGGTAACTCAGCCTCGATTA | 0.399 | 0.113 | 0.308 | -0.0126 | -0.115 | 0.218 | 0.165 | -0.287 | -0.319 |
| TGAATGAGGTTAAACATCAGGGAACGTGGCGTCG | 0.708 | 2.37 | 1.44 | 1.35 | 3.15 | 2.65 | 0.474 | 1.87 | 0.833 |
| GCTCGGAGGATAAGGTCAGAGCTTTGTCCGTAGA | 3.31 | 2.92 | 3.06 | 0.342 | 2.71 | 3.33 | 2.82 | 1.15 | 0.184 |
| GCGACTGGGGTAAAGCAGGTTACCATAAGGTTGG | 0.792 | 0.464 | 0.108 | -0.286 | 1.03 | 2.59 | 0.334 | 1.15 | -0.11 |
| CCTCGGAGGACAGAAGGTAAGAGCTGTCCGCTTT | -0.457 | -0.117 | 0.0766 | -0.382 | -0.845 | -0.0375 | -0.566 | -0.622 | -0.677 |
| CTAACGAGGGCATGAGTTGATAGCAAATGCCGAT | 0.671 | 1.31 | 1.61 | 2.41 | 1.06 | 1.2 | 0.0031 | 1.4 | 1.43 |
| CGAACTAGGTCATCCAGGACAGTCAATACATTGA | 3.04 | 4.11 | 5.21 | 2.72 | 3.39 | 3.81 | 2.01 | 4.83 | 2.52 |
| TCTAGAAGGCCAGAGGGTCACTCAAGAGGTACGG | 3.16 | 3.17 | 2.72 | 0.844 | 3.03 | 1.75 | -0.0793 | 2.05 | 0.435 |
| TCTGCTAGGTTAACGATGGTCAGCTAATCTGCTA | 0.605 | 0.561 | 0.688 | 0.00765 | 0.42 | 1 | -1.07 | -0.0905 | -0.957 |
| CCTTACGTGTCACGAGGTTATAGCACGACGAGCG | 1.49 | 2.24 | 1.64 | 0.866 | 2.06 | 1.96 | 0.982 | 1.89 | 1.01 |
| TCTTGTAGATCATCAGGAGGTTAAGAAAGATCGA | 0.484 | 0.857 | 0.389 | 0.372 | 1.01 | 0.897 | -0.482 | 0.351 | -0.126 |
| TCTAGTTGGACAAAGGTCACACACTCGAAATGCG | 5.06 | 6.62 | 5.93 | 1.75 | 7.13 | 4.12 | 1.8 | – | 2.24 |
| TCGAGTAGCTTAGTCGGGGCATTCAGCCAACATA | -0.405 | -0.536 | -1.05 | -0.135 | -0.559 | -0.289 | -0.688 | – | -0.534 |
| CCTAGCAGGCCAGGGTCACTCACGCATTTCGCTT | 2.64 | 2.79 | 2.22 | 0.414 | 3.32 | 2.63 | 1.32 | – | 1.73 |
| ATATGTAGGTTAGCTGGGTTCATTCAGACTAGGC | 1.47 | 1.58 | 0.836 | 2.97 | 2.38 | 3.54 | 0.442 | – | 6.88 |
